Drawing on PubChem BioAssay AID624298 (National Center for Advancing Translational Sciences (NCATS), 2012), this text covers Potency for 17 molecules.

This experiment in a line: Activators of T cell receptors: Hit Validation. The conditions noted are these: primary human leukocytes, cytokine release by HTRF, 48 h, TCR-stimulated with anti-CD3 beads; series mostly up to 46.1 µM. A digest of the protocol:
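Primary human leukocytes incubated 48 hr with anti-CD3 beads plus compound, without co-stimulation. Secreted IL-2 quantified by HTRF (europium cryptate donor, d2 acceptor, 665 nm emission).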

Results filed as inconclusive are left out. Where a call stands in place of a potency, no number is given. Active and inactive are the calls of the source. The call rests on the fitted dose curve; in most records, active means well fitted activation curve with a large enough effect; inconclusive means small, poorly fitted or top-dose-only effect; inactive means no such curve, though single readings can be large or run the other way.
Potency means the concentration at half of the fitted maximal effect.

On to `CC(C)NS(=O)(=O)c1ccc(NC(=O)C(C)OC(=O)C2CCC2)cc1` (configuration not stated), for which the Potency entry was “inactive”. The value for `CCOC(=O)c1c(NC(=O)c2ccc(N3C(=O)C4C5C=CC(C5)C4C3=O)cc2)sc2c1CCCC2` (configuration not stated) was “inactive”; that for `Cc1cc(OCC(=O)OCC(=O)NCC2CCCO2)ccc1Cl` (configuration not stated) was “inactive”.

Regarding `CN(C)CCC[C@]1(c2ccc(F)cc2)OCc2cc(C#N)ccc21`, the Potency entry is “inactive”.

For the molecule `Cc1ccc(S(=O)(=O)NC23CC4CC(CC(C4)C2)C3)cc1`, the Potency entry was “inactive”. Take `CCN(CC)CC(=O)c1c(N)n(Cc2ccccc2)c(=O)n(C)c1=O`: the Potency result was “inactive”. The value for `COc1ccc(CN2CCN(C(=O)c3cc(C4CC4)nn3-c3ccccc3)CC2)cc1F` was “inactive”.

As to `N#Cc1ccc(CN2CCN(C(=O)c3cc(Cl)c4c(c3)OCCO4)CC2)cc1`, the Potency entry was “inactive”. For the molecule `CCN(CC)c1ccc2nc3ccccc3[n+](CC)c2c1`, the Potency is 4.99 µM (active).

Turning to `Cc1ccc(C(=O)NNC(=O)COC(=O)COc2ccccc2C#N)cc1`, the Potency entry was “inactive”. In the case of `CCOC(=O)c1sc(NC(=O)C2CC(=O)N(c3ccc4c(c3)OCCO4)C2)nc1C` (configuration not stated) it was “inactive”; in that of `CCN1CNC(=S)N(Cc2ccccc2)C1`, “inactive”; in that of `Cn1nc(C(F)(F)F)cc1-c1ccc(S(N)(=O)=O)s1`, “inactive”. On to `CC(NC(=S)NCCN1CCOCC1)C12CC3CC(CC(C3)C1)C2` (configuration not stated), for which the Potency result is “inactive”.

For the molecule `CC(=O)c1cccc(S(=O)(=O)N2CCC(C(=O)Nc3cccc(C(=O)NC4CC4)c3)CC2)c1`, the Potency result was “inactive”. As for `COc1ccccc1N1CCN(C(=O)C2CCN(S(=O)(=O)c3ccccc3F)CC2)CC1`, the Potency entry was “inactive”. In the case of `CN(C)c1ccc(NC(=O)COC(=O)CNC(=O)c2cccs2)cc1` it was “inactive”.
